Measurements as given in PubChem BioAssay (NCI).
Compounds without any hit were thinned out: in the full panel of roughly 83,000, 20% have a hit.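 The test compound was applied at a single concentration to cells in 96-well plates for 48 hours, and percent growth was recorded.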 Values without a mark were called inactive. Activity calls are given as the source filed them. Rule for the calls: active = growth percent below 10; inactive = the rest.

Experiments:
Assay in all cases: NCI-60 one-dose screen, 48 h (100 = growth as untreated, 0 = no growth, -100 = all killed)
Details in all cases: 10 µM unless noted
MOLT-4 leukemia = system: MOLT-4 leukemia
SR leukemia = system: SR leukemia
RPMI-8226 leukemia = system: RPMI-8226 leukemia
OVCAR-8 ovarian = system: OVCAR-8 ovarian
OVCAR-5 ovarian = system: OVCAR-5 ovarian
OVCAR-4 ovarian = system: OVCAR-4 ovarian
SK-OV-3 ovarian = system: SK-OV-3 ovarian
IGROV1 ovarian = system: IGROV1 ovarian
OVCAR-3 ovarian = system: OVCAR-3 ovarian
HS 578T breast = system: HS 578T breast
NCI/ADR-RES ovarian = system: NCI/ADR-RES ovarian
T-47D breast = system: T-47D breast
BT-549 breast = system: BT-549 breast
MDA-MB-435 melanoma = system: MDA-MB-435 melanoma
SW-620 colon = system: SW-620 colon
MCF7 breast = system: MCF7 breast
HCT-116 colon = system: HCT-116 colon
HCC-2998 colon = system: HCC-2998 colon
KM12 colon = system: KM12 colon

| Structure (SMILES) | growth (MOLT-4 leukemia) | growth (SR leukemia) | growth (RPMI-8226 leukemia) | growth (OVCAR-8 ovarian) | growth (OVCAR-5 ovarian) | growth (OVCAR-4 ovarian) | growth (SK-OV-3 ovarian) | growth (IGROV1 ovarian) | growth (OVCAR-3 ovarian) | growth (HS 578T breast) | growth (NCI/ADR-RES ovarian) | growth (T-47D breast) | growth (BT-549 breast) | growth (MDA-MB-435 melanoma) | growth (SW-620 colon) | growth (MCF7 breast) | growth (HCT-116 colon) | growth (HCC-2998 colon) | growth (KM12 colon) |
| --- | --- | --- | --- | --- | --- | --- | --- | --- | --- | --- | --- | --- | --- | --- | --- | --- | --- | --- | --- |
| COc1ccc(/C=C\c2cc(OC)c(OC)c(OC)c2)cc1OCC(=O)Nc1nc2ccc(F)cc2s1 | 12.5% | 13.8% | 48.3% | 29.2% | 92.4% | 51.1% | 61.2% | 17% | 48.2% | 33.8% | 20.2% | 38.3% | 53.7% | 15.5% | 42.4% | 17.1% | 17.5% | 72% | 42.1% |
| O=C1Nc2ccccc2C2c3cccn3-c3ccccc3CN12 (stereo not given) | 29.3% | 19% | 55.2% | 63.3% | 82.3% | 71.7% | 46.7% | 62.9% | 41.7% | 64.2% | 20.9% | 27.7% | 50.7% | -15% (active) | 24.5% | 38.8% | 41.7% | 71.1% | 30.3% |
| CCCCCCC(=O)NC1=C(N2CC2)C(=O)C(NC(=O)CCCCCC)=C(N2CC2)C1=O | 49% | 40.7% | 56.1% | 32% | 93% | 30.9% | 39.8% | 20.3% | -53.4% (active) | 88.2% | 60.1% | 11.4% | 28% | 13.4% | 56.9% | 19.1% | -14.1% (active) | 53.9% | 48.8% |
| O=C(CC1(O)C(=O)Nc2ccc(Cl)cc21)c1ccc(C(=O)NCC2CCC3(CC2)OOC2(CCCCC2)OO3)cc1 (stereo not given) | -39.9% (active) | -48.2% (active) | -42.4% (active) | 3.83% (active) | 47.4% | 14.4% | 57.2% | -18.6% (active) | -76.8% (active) | 16.1% | 58.3% | -24.7% (active) | 48.8% | 8.39% (active) | -49% (active) | 37.4% | 41.6% | 83.6% | 9.65% (active) |
| COc1ccc(Nc2ccnc3cc(Cl)ccc23)cc1CN(CCCl)CCCl | -12.1% (active) | -0.721% (active) | -25.8% (active) | -39.3% (active) | -26.1% (active) | -15.3% (active) | 8.86% (active) | -36% (active) | -49.3% (active) | -27.6% (active) | -40.4% (active) | -7.47% (active) | -50.6% (active) | -88.3% (active) | -28.6% (active) | -10.7% (active) | -79.8% (active) | -79.5% (active) | -62.6% (active) |
| Cn1cc(-c2csc(-c3cn(CCCCN4CCCCC4)c4ccccc34)n2)c2cccnc21 | -55% (active) | -49.5% (active) | -31.1% (active) | -58.8% (active) | 96.8% | 82.3% | 87.6% | 70.6% | -75.2% (active) | 61% | -17.4% (active) | 88.4% | 69.2% | -79.6% (active) | -65.2% (active) | -65.9% (active) | -90.4% (active) | 87.2% | 0.281% (active) |
| O=C(Nc1ccncc1F)c1cn(CC2CC2)c2ccccc12 | 101% | 116% | 91.9% | 101% | 113% | 97.7% | 105% | 109% | 110% | 98.7% | 101% | 92.3% | 94.4% | 106% | 105% | 94.9% | 99.5% | 106% | 104% |
| O=[N+]([O-])c1cnc[nH]1 | 114% | 117% | 107% | 109% | 108% | 114% | 110% | 127% | 112% | 106% | 104% | 117% | 112% | 105% | 104% | 94.8% | 106% | 102% | 107% |
| Cc1ccc(C(=O)NCCCOc2ccc(N)cc2Cl)cc1S(=O)(=O)F | 79.7% | 87.9% | 85.6% | 101% | 102% | 97.5% | 82.1% | 95.5% | 98.8% | 98% | 103% | 81.9% | 98% | 90.9% | 104% | 103% | 98.9% | 106% | 90.8% |
| Cc1cnc(/C=C/C(=O)O)cc1-c1cc2c(cc1C)C(C)(C)CCC2(C)C | 85.5% | 66% | 50.4% | 89.5% | 104% | 85.4% | 84.4% | 94.4% | 57.8% | 69.9% | 78.7% | 80.3% | 69% | 83.8% | 86.6% | 21.8% | 57.2% | 85.3% | 57.3% |
| CC(CC1CCCCC1)NCc1ccccc1 (stereo not given) | 100% | 105% | 106% | 106% | 91.1% | 113% | 111% | 107% | 105% | 98.5% | 93.7% | 102% | 97.7% | 103% | 94% | 96.4% | 96.6% | 95.3% | 101% |
| CC[C@H](C)[C@H](NC(=O)C12C3C4C1C1C2C3C41NC)C(=O)N(C)[C@H](C[C@@H](OC(C)=O)c1nc(C(=O)N[C@@H](Cc2ccccc2)C[C@H](C)C(=O)OC)cs1)C(C)C (stereo not given in full) | 24.9% | 20% | 3.54% (active) | 20.4% | 43.5% | 45.5% | 17.1% | 36.9% | -28.1% (active) | 13% | 72.6% | 40.5% | 2.04% (active) | -27.9% (active) | 21.6% | 17.2% | 4% (active) | 15.9% | 15% |
| CCn1c2ccccc2c2cc(C(=O)c3ccc(C)c4ccccc34)ccc21 | 7.66% (active) | 2.83% (active) | 12.2% | 22.8% | 28.6% | 48.5% | 25.4% | 21.4% | 7.68% (active) | 30.1% | 6.35% (active) | 53.6% | 21.9% | -34.1% (active) | 11.8% | 14.4% | 12.1% | 29.6% | 13.4% |
| COC(=O)[C@@]1(C)CC[C@]2(C)CC[C@]3(C)C4=CC=C5C(=CC(=O)C(O)=C5C)[C@]4(C)CC[C@@]3(C)[C@@H]2C1 | -43.3% (active) | -46.7% (active) | -26.7% (active) | -72.9% (active) | -93.1% (active) | -95% (active) | -97.6% (active) | -77.4% (active) | -92.1% (active) | -41.6% (active) | -59.8% (active) | -57.1% (active) | -95.2% (active) | -90.8% (active) | -83% (active) | -69.1% (active) | -96.4% (active) | -69.5% (active) | -63.1% (active) |
| CC(=O)ONc1ccc([N+](=O)[O-])c(C(F)(F)F)c1 | 96.4% | 103% | 93.9% | 109% | 103% | 98.2% | 94.7% | 107% | 104% | 90.7% | 101% | 77.1% | 92.9% | 105% | 102% | 93.6% | 100% | 108% | 101% |
